Results published in the supplement of paper PMC13380429.

Tested on: Vero E6 infected with SARS-CoV-2
Assay: inhibition of SARS-CoV-2 cytopathic effect; higher = more antiviral protection, active = above 15
Conditions: 48 h

Measured: inhibition of SARS-CoV-2 cytopathic effect

CC(C)NCC(O)c1ccc2ccccc2c1 (stereo not given) [pronethalol]
inactive: 1 nM 0.73% | 8.33 nM 1% | 100 nM -0.07% | 833.33 nM 0.3% | 10000 nM -1.64%

O=C(CCCCCCCn1cc(-c2cccnc2)nn1)Nc1ccccc1-c1ccccc1
inactive: 1 nM 0.38% | 8.33 nM -1.7% | 100 nM -14.1% | 833.33 nM -14.7% | 10000 nM -12.8%

Nc1ncnc2c1ncn2C1CCCO1 (stereo not given)
inactive: 1 nM 2.17% | 8.33 nM 3.9% | 100 nM -1% | 833.33 nM 2.95% | 10000 nM -0.8%

CC(C)(CO)[C@@H](O)C(=O)NCCC(=O)O [pantothenic-acid]
inactive: 1 nM 0.14% | 8.33 nM -0.18% | 100 nM 0.03% | 833.33 nM -0.87% | 10000 nM 2.81%

C=CC(=O)Nc1cccc(Nc2nc(Nc3ccc(Oc4ccnc(C(=O)NC)c4)cc3)ncc2F)c1
inactive: 1 nM -1.65% | 8.33 nM 1.5% | 100 nM 0.39% | 833.33 nM -1.84% | 10000 nM 9.86%

CNC(=O)c1cccc2cc(Oc3ccnc4cc(OCC5(N)CC5)c(OC)cc34)ccc12 [lucitanib]
inactive: 1 nM 0.14% | 8.33 nM 2.44% | 100 nM 1.47% | 833.33 nM 2.09% | 10000 nM 2.58%

Cc1ccc2c(-c3ccccc3)nc(=O)n(C(C)C)c2c1 [proquazone]
inactive: 1 nM 0.68% | 8.33 nM 0.21% | 100 nM -1.31% | 833.33 nM -2.03% | 10000 nM -0.55%

O=C[C@H](F)[C@@H](O)[C@@H](O)[C@H](O)CO [2-fluoro-2-deoxy-D-galactose]
inactive: 1 nM 1.5% | 8.33 nM 1.13% | 100 nM 1.44% | 833.33 nM 1.15% | 10000 nM 0.92%

C[C@H](c1ccc2ccc(OC3CCC(C(F)(F)F)CC3)c(C(F)(F)F)c2c1)N1C2CCC1CC(C(=O)O)C2 (stereo not given in full) [autotaxin-modulator-1]
inactive: 1 nM -1.22% | 8.33 nM -0.49% | 100 nM 0.86% | 833.33 nM 0.12% | 10000 nM 1.02%

O=C(O)C1=CCCNC1 [guvacine]
inactive: 1 nM 2% | 8.33 nM 5.07% | 100 nM 3.21% | 833.33 nM 6.87% | 10000 nM 6.39%

CCOC1O[C@H]([C@@H](COCc2ccccc2)OCc2ccccc2)[C@H](OCc2ccccc2)[C@H]1O (stereo not given in full) [tribenoside]
inactive: 1 nM -7.21% | 8.33 nM -1.54% | 100 nM -0.86% | 833.33 nM 0.08% | 10000 nM 1.9%

CC(C)(Oc1ccc(CCNC(=O)c2ccc(Cl)cc2)cc1)C(=O)O [bezafibrate]
inactive: 1 nM -1.42% | 8.33 nM 0.91% | 100 nM -1.38% | 833.33 nM 0.02% | 10000 nM -0.38%

Nc1ncnc2c1nc(Br)n2[C@@H]1O[C@@H]2COP(=O)(O)O[C@H]2[C@H]1O [8-bromo-cAMP]
inactive: 1 nM 2.13% | 8.33 nM 0.61% | 100 nM 1.53% | 833.33 nM -1.33% | 10000 nM -0.37%

O=C(O)/C=C1\CCCc2ccccc2[C@H]1O (racemic)
inactive: 1 nM 0.95% | 8.33 nM 1.44% | 100 nM 1.65% | 833.33 nM 1.72% | 10000 nM 4.1%

CCCN1CCN(c2ccc(C(=O)NC3(C(=O)NCC#N)CCCCC3)cc2)CC1 [balicatib]
inactive: 1 nM 3.8% | 8.33 nM 0.96% | 100 nM -1.9% | 833.33 nM 0.29% | 10000 nM 10.8%

O=C(CCCCCCC(=O)Nc1cccnc1)NO [pyroxamide]
inactive: 1 nM 0.71% | 8.33 nM -1.1% | 100 nM 0.72% | 833.33 nM -1.43% | 10000 nM -5.97%

C[C@H]1C[C@H]2[C@@H]3CCC4=CC(=O)C=C[C@]4(C)[C@@]3(Cl)[C@@H](O)C[C@]2(C)[C@@]1(O)C(=O)CO [beclomethasone]
inactive: 1 nM -6.12% | 8.33 nM -1.77% | 100 nM 0.28% | 833.33 nM -4.99% | 10000 nM -2.5%

CCCC(=O)C1(c2ccccc2)CCN(C(=O)[C@@H](Cc2ccc(OC)cc2)NC(=O)[C@@H](N)Cc2cncn2C)CC1
inactive: 1 nM 0.65% | 8.33 nM -1.21% | 100 nM 0.17% | 833.33 nM -1.38% | 10000 nM 0.37%
